Bcl-B Bim block: inhibitors of Bim-Bcl-B binding, primary screen, biochemical, multiplexed, human Bcl-2 family; Bcl-2-like protein 10 (Homo sapiens), Q9HD36; bead-based flow cytometry, Bim peptide-Bcl-B binding; inhibition, % at 10 µM; hit rate 0.073% among 190,000; AID 951, 2007;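 also: 0% = tracer peptide without compound and 100% = reference inhibitor peptide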
Target sequence (Q9HD36 whole entry, looked up): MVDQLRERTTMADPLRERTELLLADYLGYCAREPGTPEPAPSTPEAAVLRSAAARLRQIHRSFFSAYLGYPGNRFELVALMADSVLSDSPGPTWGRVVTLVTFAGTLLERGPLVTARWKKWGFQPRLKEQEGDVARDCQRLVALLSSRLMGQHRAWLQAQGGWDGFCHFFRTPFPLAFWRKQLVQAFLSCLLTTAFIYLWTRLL
Bim-Bfl-1: inhibitors of Bim binding to Bfl-1, primary screen, biochemical, multiplexed, bead-based flow cytometry; Bcl-2-related protein A1 (Homo sapiens), Q16548; AID 1008, 2008; inhibition, % at 10 µM; Bim-Bfl-1 binding inhibition; hit rate 0.12% among 190,000;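 also: 0% = wells without compound plus tracer and 100% = blocker peptide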
Target sequence (Q16548 whole entry, looked up): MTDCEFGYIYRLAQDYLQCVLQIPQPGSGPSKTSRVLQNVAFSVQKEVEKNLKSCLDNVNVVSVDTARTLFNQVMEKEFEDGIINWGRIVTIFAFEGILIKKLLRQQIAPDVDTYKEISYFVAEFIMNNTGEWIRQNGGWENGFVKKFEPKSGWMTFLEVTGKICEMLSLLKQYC
Bcl-W Bim block: inhibitors of Bim binding to Bcl-W, primary screen, biochemical, multiplexed, bead-based flow cytometry; Bcl-2-like protein 2 (Homo sapiens), Q92843; Bim peptide-Bcl-W binding; inhibition, % at 10 µM; hit rate 0.02% among 190,000;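 also: 0% = bound tracer without compound and 100% = peptide blocker; higher means less fluorescent Bim peptide bound to Bcl-W beads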
Bim-Bcl-2: inhibitors of Bim-Bcl-2 binding, primary screen, biochemical, multiplexed, human Bcl-2 family. Apoptosis regulator Bcl-2 (Homo sapiens), P10415. Bead-based flow cytometry, Bim peptide-Bcl-2 binding. inhibition, % at 10 µM. hit rate 0.06% among 190,000. AID 950, 2007; in the data active = inhibition above about 40%;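 also: 0% = no compound wells with probe peptide and 100% = reference peptide inhibitor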
Target sequence (P10415 whole entry, looked up): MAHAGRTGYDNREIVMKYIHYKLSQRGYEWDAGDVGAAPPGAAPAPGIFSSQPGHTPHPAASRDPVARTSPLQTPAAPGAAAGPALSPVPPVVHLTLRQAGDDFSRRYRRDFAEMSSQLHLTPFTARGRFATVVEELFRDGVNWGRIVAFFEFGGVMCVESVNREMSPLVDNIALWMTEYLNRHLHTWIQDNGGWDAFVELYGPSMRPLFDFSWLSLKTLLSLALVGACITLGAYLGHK
Bcl-XL Bim block: inhibitors of Bim-Bcl-XL binding, primary screen, biochemical, multiplexed, bead flow cytometry, human Bcl-XL; Bcl-2-like protein 1 (Homo sapiens), Q07817; inhibition, % at 10 µM; Bim peptide-Bcl-XL binding, fluorescence; hit rate 0.04% among 190,000
Wee1 stabilizer: Wee1 degradation inhibitors, primary screen, cell-based, HeLa, Wee1K328M-luciferase, luminescence. Wee1-like protein kinase (Homo sapiens), P30291. HeLa Luc-Wee1K328M stability; 100% = proteasome inhibitor MG132 effect. reporter increase, % at 5 µM. hit rate 1.2% among 220,000. AID 1321, 2008;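 active = activation above the mean of all tested compounds plus 3 SD, set per screening run, cut at about 8.8% in these data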;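 also: cells exposed to compound for 20 h before luminescence read; 0% = DMSO alone and 100% = MG132 at 30 µM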
Starred values were filed as active, the others as inactive; · = no result given. Only some compounds are listed: those with a hit (about 1.4% of all), similar ones and a draw of the others. Rule as the data show it, unless noted: active = inhibition above about 40%.

SMILES | Bcl-B Bim block | Bim-Bfl-1 | Bcl-W Bim block | Bim-Bcl-2 | Bcl-XL Bim block | Wee1 stabilizer
CNC(=S)N(Cc1cccs1)Cc1cc2ccc(OC)cc2[nH]c1=O | 29.0 | 47.0* | 26.0 | 30.0 | 35.0 | 0.5
O=C1CSC(c2ccccn2)N1c1ccc(F)cc1F (stereo not drawn) | -3.0 | -3.0 | -2.0 | -3.0 | -4.0 | 9.9*
COc1ccc(NC(=O)c2ccc(Oc3ncccn3)cc2)cc1 | 0.0 | -3.0 | -1.0 | -1.0 | -2.0 | 1.7
CN1CCN(C(=O)CSc2nc(-c3ccco3)cc(C(F)(F)F)n2)CC1 | -1.0 | 1.0 | -3.0 | -1.0 | -3.0 | -1.7
CN(CCC#N)C(=O)CC(Cc1ccccc1)C1CCOC(C)(C)C1 (stereo not drawn) | · | · | · | · | · | 4.1
CCOC(=O)C1CCN(C(=O)c2ccc(N(C)S(=O)(=O)c3ccc(OC)cc3)cc2)CC1 | -4.0 | -7.0 | -3.0 | -4.0 | -1.0 | 0.9
CN1C(=C2C(=O)OC(C)(C)OC2=O)Sc2ccccc21 | -3.0 | -9.0 | 1.0 | -5.0 | -1.0 | 8.8*
Cc1ccc(-n2[nH]c(C)c(/C=N/Nc3ccc([N+](=O)[O-])cc3[N+](=O)[O-])c2=O)cc1C | 42.0* | 42.0* | 30.0 | 25.0 | 43.0* | 0.8
Cc1nonc1-c1csc(N)n1 | -5.0 | -4.0 | -3.0 | -1.0 | -3.0 | -1.8
CCOC(=O)C1(Cc2cccc(F)c2)CCN(CC(O)CO)CC1 (stereo not drawn) | · | · | · | · | · | 10.3*
N=c1n(CC(=O)c2ccc(Br)s2)c2ccccc2n1Cc1ccccc1 | · | · | · | · | · | 10.2*
COc1ccc(C(=O)Nc2ccc(C(=O)OCC(=O)c3cccc4ccccc34)cc2)cc1 | 83.0* | 20.0 | 24.0 | · | 15.0 | 4.9
COc1ccc([C@@H]2[C@H]3C(=O)N(c4cccc(C(F)(F)F)c4)C(=O)[C@H]3ON2C)cc1 | -2.0 | -7.0 | -4.0 | -3.0 | -6.0 | 3.5
Cn1c(NC(=O)/C=C\c2ccccc2)cc(=O)n(C)c1=O | 1.0 | -8.0 | 0.0 | -1.0 | -2.0 | -2.0
Cc1ccc(CN2CCSc3ccc(C(=O)N4CCN(c5ncccn5)CC4)cc32)cc1 | -2.0 | 1.0 | -1.0 | -1.0 | -2.0 | -0.2
O=c1/c(=C\c2ccc(F)cc2)sc2n1CCCN=2 | -4.0 | -5.0 | 0.0 | 1.0 | -2.0 | 9.3*
O=C(ONc1ccc(N=NC(=O)c2ccccc2O)cc1)c1ccccc1 | -9.0 | -18.0 | -2.0 | -10.0 | -6.0 | 0.4
C=CCc1c(C)nc2c(C)cccc2c1SC(=N)N | · | · | · | · | · | -2.0
CCOC(=O)N1CCN(C(=O)c2cccn3c(=O)c4sccc4nc23)CC1 | -4.0 | -10.0 | 2.0 | -6.0 | -3.0 | 10.2*
O=C(O)CCNS(=O)(=O)c1ccc2c(c1)OCCCO2 | 3.0 | -2.0 | 3.0 | 0.0 | 1.0 | 9.8*
CCOC(=O)CN1c2ccccc2NC(=O)CC1C (stereo not drawn) | -6.0 | -6.0 | 2.0 | -8.0 | -1.0 | 14.1*
COc1ccccc1N1CCN(C(=O)CN2C(=O)c3ccccc3S2(=O)=O)CC1 | · | · | · | · | · | -2.2
CCOC(=O)C1CC(C)=C(C)CC1C(=O)O (stereo not drawn) | · | · | · | · | · | -1.2
CCOC(=O)N1CCN(C(=O)c2cccn3c(=O)c4cc(Br)ccc4nc23)CC1 | -10.0 | -5.0 | -3.0 | -3.0 | -8.0 | -2.7
O=C1c2ccccc2C(=O)N1c1ccc(S(=O)(=O)N2CCN(c3ccccc3)CC2)cc1 | -9.0 | -8.0 | 0.0 | -10.0 | -3.0 | 9.4*
SMILES | Bcl-B Bim block | Bim-Bfl-1 | Bcl-W Bim block | Bim-Bcl-2 | Bcl-XL Bim block | Wee1 stabilizer
CCC(CNc1cc(OC)cc2cccnc12)NC1CCCCC1 (stereo not drawn) | · | · | · | · | · | -2.2
CC1CC(=O)Nc2ccccc2N1C(=O)Nc1ccc(F)cc1 (stereo not drawn) | · | · | · | · | · | -0.1
COc1ccc(NS(=O)(=O)c2ccc(N3CCCC3)c(NC(=S)Nc3ccc(SC(F)F)cc3)c2)cc1 | -20.0 | 17.0 | -4.0 | 2.0 | -6.0 | 9.3*
Nc1c(C2=NCCO2)nnn1Cc1ccccc1 | -4.0 | -1.0 | -3.0 | -3.0 | 0.0 | 9.2*
O=C(COc1ccc(Br)cc1)N/N=C1/SCC(=O)N1Cc1ccccc1 | -3.0 | -2.0 | -3.0 | -1.0 | -7.0 | -1.9
COc1ccc(C(=O)C2=NN(C(C)=O)CC2c2ccco2)cc1 (stereo not drawn) | 0.0 | 0.0 | 1.0 | 3.0 | 0.0 | 5.2
COc1ccc(C(=O)NC(=S)N2CCNC(=O)C2)cc1Br | 70.0* | 71.0* | 3.0 | 79.0* | 4.0 | 0.9
CCC(C)NCCOc1ccccc1C (stereo not drawn) | -3.0 | -7.0 | -3.0 | -6.0 | -3.0 | -0.5
CCn1cc(C(=O)NCCc2ccccc2)c(=O)c2cc(S(=O)(=O)N3CCCC3)ccc21 | -5.0 | -3.0 | -1.0 | -1.0 | 0.0 | 9.4*
O=C(N/N=C/C=C/c1ccccc1)c1n[nH]c2c1CCC2 | -2.0 | -9.0 | 1.0 | 0.0 | -1.0 | 9.1*
Clc1nc(NCc2cccnc2)nc(N2CCOCC2)n1 | 73.0* | 22.0 | 47.0* | 23.0 | 49.0* | -1.8
COc1ccc(-c2noc(COc3ccc4c(c3)OCO4)n2)cc1OC | · | · | 18.0 | 85.0* | 23.0 | -0.4
CC(C)COc1ccc(CNC(=S)N/N=C/c2ccc([N+](=O)[O-])cc2)cc1 | -1.0 | -2.0 | -2.0 | -3.0 | 6.0 | 10.0*
CCCCCn1c(CN2CCCCC2CC)nc2c1c(=O)n(C)c(=O)n2C (stereo not drawn) | · | · | · | · | · | 10.7*
COc1cc2c(cc1OC)C(c1ccccc1F)OC(=O)C2 (stereo not drawn) | 97.0* | 59.0* | 89.0* | 98.0* | 72.0* | 8.4
Cc1cc(-c2cn3ccccc3n2)c(C)n1-c1ccccc1 | -4.0 | -5.0 | 0.0 | 1.0 | -3.0 | -2.4
CC1=NC(C#N)=C(C#N)NC(C)(C)C1 | -21.0 | 3.0 | 1.0 | 1.0 | -2.0 | 1.9
CCCCN(C(=O)NC(=O)Nc1ccccc1C)S(C)(=O)=O | 0.0 | 1.0 | 0.0 | 1.0 | 0.0 | 28.9*
Cc1cc([N+](=O)[O-])nn1CCCC(=O)Nc1ccc(Cl)cc1Cl | -4.0 | -5.0 | -1.0 | 0.0 | -2.0 | -1.4
CN(C)CC(CCC(CN(C)C)C(=O)c1ccccc1)C(=O)c1ccccc1 (stereo not drawn) | · | · | · | · | · | 11.2*
CCOC(=O)C1(CC/C(C)=N\NC(N)=O)CC(C)(C)OC1=O (stereo not drawn) | -49.0 | 44.0* | 11.0 | 14.0 | 18.0 | -2.9
CCOC(=O)C1(Cc2cccc(F)c2)CCN(CC2CC2)CC1 | -2.0 | -3.0 | 0.0 | -2.0 | 0.0 | 1.4
Cc1ccc(Cl)c(OCC(=O)Nc2sc(C)c(C)c2C#N)c1 | -9.0 | -7.0 | -4.0 | -3.0 | -10.0 | 8.8*
